Assay outcomes: PubChem, Sanford-Burnham Center for Chemical Genomics
TIM10 inh: growth inhibitors of isogenic TIM10 control yeast, primary screen, counter-screen for tim10-1 yeast inhibitor project, luminescence, uHTS; S. cerevisiae TIM10 strain growth, BacTiter-Glo luminescence, 24 h; inhibition, % at 10 µM; actives 1.4% (n = 330,000);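 active means inhibition of 40% or more at the single tested concentration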;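 further: wild-type TIM10 isogenic control strain grown at permissive 25 °C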
NALP3 yeast inh: NALP3 inflammasome inhibitors in reconstituted yeast, primary screen, luminescence, uHTS; Yeast reconstituted NLRP3/ASC/caspase-1, beta-gal luminescence, 24 h; inhibition, % at 10 µM; actives 0.39% (n = 330,000);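 active means inhibition of 50% or more; inactive means inhibition below 50%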;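 further: plate controls were induced DMSO wells for no effect and uninduced yeast grown without galactose for full effect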
NALP1 inh: NALP1 inflammasome inhibitors in reconstituted yeast, colorimetric, S. cerevisiae, triplicate retest. S. cerevisiae NALP1/ASC/caspase-1 growth, X-gal OD620, 72 h. inhibition, % at 10 µM. actives 0.61% (n = 280,000); in the data active means inhibition mostly above about 24%, no sharp cut-off; inactive means mostly below about 32%
tim10-1 inh: growth inhibitors of tim10-1 mutant yeast, primary screen, luminescence, uHTS; S. cerevisiae tim10-1 ts strain growth, BacTiter-Glo, 24 h; inhibition, % at 20 µM; actives 2.2% (n = 330,000); AID 463190, 2010;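 active means inhibition of at least 40%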;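 further: mutant grown at 25 °C; 0% = DMSO wells with yeast and 100% = wells holding no yeast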
tim23-1 inh: growth inhibitors of tim23-1 mutant yeast, primary screen, luminescence, uHTS | actives 1.3% (n = 330,000) | S. cerevisiae tim23-1 growth, BacTiter-Glo luminescence, 24 h | AID 463212, 2010 | inhibition, % at 20 µM;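 active means growth inhibition of the mutant yeast at or above 50%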;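 further: temperature-sensitive mutant grown at 25 °C; plate controls were DMSO-treated mutant yeast for no effect and medium wells lacking yeast for full effect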
tim23-1 conf: tim23-1 mutant yeast growth inhibitors, confirmation, luminescence, single concentration; shares compounds with tim23-1 inh; S. cerevisiae tim23-1 growth, BacTiter-Glo luminescence, 24 h; inhibition, % at 20 µM; actives 83% (n = 4,400);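 active means inhibition above about 39% in either of two replicate wells at 20 µM, limit read from the data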;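 further: temperature-sensitive tim23-1 mutant grown at 25 °C; 0% = DMSO wells with yeast and 100% = medium wells without yeast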
Starred values were filed as active, the others as inactive; nt = no result shown. Hits are enriched below; roughly 4% of the tested compounds scored in any of these assays.

SMILES	TIM10 inh	NALP3 yeast inh	NALP1 inh	tim10-1 inh	tim23-1 inh	tim23-1 conf
CCC(C)n1c(=O)c(C(=O)Nc2ccccc2S(N)(=O)=O)c(O)c2ccccc21 (centres undefined)	38.1	24.0	14.6	32.7	54.4*	35.4
CCC1Sc2ccccc2N(CC(=O)NC2CC2)C1=O (centres undefined)	10.4	-12.8	2.7	1.6	2.8	nt
O=C(O)/C=C/c1cccc(OCc2ccccc2)c1	8.8	18.2	0.8	4.1	11.8	nt
COc1ccc(OC)c(N=C(N)N=C(N)N)c1	-4.2	-6.5	-2.2	6.5	7.5	nt
O=C(c1ccc2nc[nH]c2c1)N1CCN(c2cccc(C(F)(F)F)c2)CC1	28.3	-11.2	23.4	37.1	33.6	nt
Oc1ccccc1-c1cc(-c2ccccc2)n[nH]1	18.3	36.2	nt	-8.9	71.5*	60.0*
Cc1nn(-c2ccccc2)c(C)c1C(=O)NCc1ccc(F)cc1	-11.4	16.7	35.5	-3.2	16.8	nt
CCOC(=O)N1CCC(NC(=O)c2oc3c(C)c(C)ccc3c2C)CC1	29.7	19.7	9.7	36.9	59.8*	58.1*
O=C(Nc1ccc2oc(Cc3ccc(Cl)cc3)nc2c1)c1cccnc1	16.9	13.7	42.3	9.5	58.5*	54.0*
O=C(O)CN1C(=O)/C(=C\c2cc(Br)ccc2OCc2ccc(Cl)cc2Cl)SC1=S	18.7	7.8	-4.1	28.0	52.8*	56.0*
CSC1=C(C#N)C(c2ccccc2Cl)C2=C(CCCC2=O)N1 (centres undefined)	nt	nt	14.2	nt	nt	nt
O=C1CN(C(=O)COC(=O)CNS(=O)(=O)c2ccccc2)c2ccccc2N1	-13.3	-2.2	11.7	20.8	4.3	nt
Oc1c(Br)cc(Br)c(/C=N/n2c(-c3ccccc3)n[nH]c2=S)c1Br	21.0	20.2	-9.7	28.8	55.8*	50.9*
COc1ccc(NC(=O)Cc2nnc(SCC(=O)Nc3ccc(F)cc3)n2C)cc1	2.7	2.6	7.6	-18.5	-2.6	nt
Cn1c(-c2ccccc2)n[nH]c1=S	7.4	10.6	-4.8	-0.6	4.7	nt
C#CCOCCOCCOCCNc1nc(N2CCN(C(=O)CCCCCCCCCCNC(=O)[C@H](CCCCN)n3cc(CCO)nn3)CC2)nc(N2CCN(C(=O)CCCCCCCCCCNC(=O)[C@H](CCCCN)n3cc(C[C@@H](C)CC)nn3)CC2)n1	12.6	9.3	nt	27.9	57.1*	56.4*
O=C(O)C(Cc1c[nH]c2ccccc12)NS(=O)(=O)c1cccc(Cl)c1Cl (centres undefined)	2.5	1.0	12.7	30.0	17.8	nt
Cc1ccc(SCC(=O)OCC(=O)N(C)C2CCS(=O)(=O)C2)cc1C (centres undefined)	0.1	12.2	nt	3.5	6.7	nt
COc1cc(C2CC(c3cccs3)=NN2C(=O)CCl)ccc1OC(F)F (centres undefined)	19.2	15.7	-6.2	-20.8	56.0*	43.8*
Fc1ccccc1NC(=S)NCCc1ccc(Cl)cc1	30.3	30.5	-6.9	29.7	55.1*	55.2*
Cc1ccc(C(=O)OCC(=O)Nc2c(Cl)cc(S(N)(=O)=O)cc2Cl)o1	1.0	21.2	6.9	5.0	6.9	nt
COc1ccc(OCC(=O)Nc2ccc3c(c2)CCC3)cc1	9.9	46.9	nt	6.0	66.3*	57.5*
COc1ccc(-n2cnnc2SCC(=O)N2CCN(c3ccccc3)CC2)cc1	-3.6	3.7	-10.7	12.6	5.3	nt
c1ccc2c(c1)CCN(C1=Nc3cccc4cccc1c34)C2	17.6	2.5	11.5	32.1	32.6	nt
Nc1cc(=O)[nH]c(SCc2cccc3ccccc23)n1	11.3	2.1	10.3	-7.6	29.1	nt
SMILES	TIM10 inh	NALP3 yeast inh	NALP1 inh	tim10-1 inh	tim23-1 inh	tim23-1 conf
S=C1CCC(c2ccc(Cl)cc2)=NN1c1ccccc1	36.7	11.4	nt	33.8	50.5*	33.9
O=C(O)/C=C\C(=O)Nc1ccc(Oc2ccc(Br)cc2)cc1	0.6	31.0	-3.0	7.4	53.1*	14.9
COc1ccc(Cl)cc1NC(=O)C1CSC(c2ccncc2)=N1 (centres undefined)	8.9	16.5	10.1	8.4	12.8	nt
Cc1ccc(C2=Nc3ccccc3N(C(=O)c3ccccc3)C(C)C2)cc1 (centres undefined)	33.1	8.3	17.2	38.6	51.5*	40.6*
CC(C)CN1C(=O)c2ccc(NC(=O)c3ccco3)cc2C1=O	30.9	31.7	6.7	10.4	52.4*	52.9*
S=c1[nH]nc(C2CCCCC2)n1/N=C/c1ccccc1	23.1	20.9	4.6	32.2	67.2*	39.8*
